Test results taken from PubChem BioAssay AID371 (SRMLSC, 2006).
About 280 (8.5%) of roughly 3,300 compounds were called active. Shown is part of a subset that was picked to be rich in actives. Values without a mark were called inactive.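 How the source made its calls: active means mean growth inhibition over the two runs of 50% or more; inactive means mean growth inhibition under 50%.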

Assay: A549 NSCLC cell proliferation inhibitors – ATP luminescence, human non-small cell lung line, primary screen (AID 371);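 further: compound exposure lasted 72 h before the ATP read; 0% = untreated cell signal and 100% = no luminescence left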
Conditions: at 10 µM, stronger effect = higher value

SMILES	growth inhibition
COC(=O)c1c(C)[nH]c(C(=O)OCc2ccc(F)cc2)c1C	13%
CC(NC(=O)OCc1ccccc1)C(=O)OCN1C(=O)c2ccccc2C1=O (configuration not stated)	2.01%
Nc1c(C(=O)NCC2CCCO2)c2nc3ccccc3nc2n1/N=C/c1ccncc1 (configuration not stated)	2.51%
CC(=O)N=C(N)Sc1nc2ccccc2[nH]1	6.73%
CCC(=O)Nc1ccc(-c2nnc(-c3ccccc3)o2)cc1	33.7%
O=C1c2ccccc2-c2onc3ccc(NCc4ccco4)c1c23	50.2% (active)
CCCCCC(=O)N1CC2(CC)CN(C(=O)CCCCC)CC(CC)(C1)C2=O	14.3%
O=C(O)CC(NCc1ccco1)C(=O)OCC1CCCO1 (configuration not stated)	0.9%
CSC(=Nc1ccccc1)C1=C(O)COC1=O	3.6%
Oc1ccccc1-c1nc(NCCN2CCOCC2)c2ccccc2n1	88.2% (active)
Cc1nnc(SCC(=O)N2CCC(C(N)=O)CC2)s1	-21.6%
CCCCOC(=O)CSC1=C(C#N)C(c2ccc3c(c2)OCO3)CC(=O)N1 (configuration not stated)	40.3%
CSc1nnc2n(C3CCCCC3)c(=O)c3c4c(sc3n12)CCCC4	6.35%
COCCOC(=O)c1c(C)nc(SCC(=O)Nc2ccc(C)cc2)c(C#N)c1-c1ccco1	3.22%
COc1cccc2c1C(=O)c1c(O)c3c(c(O)c1C2=O)C[C@@](O)(C(C)=O)C[C@@H]3O[C@H]1C[C@H](N)[C@H](O)[C@H](C)O1	94.4% (active)
Oc1c(I)cc(Cl)c2cccnc12	68.5% (active)
CCOC(=O)c1c(CN2CCCCC2)oc2ccc(OC)cc12	5.15%
COCCNC(=O)c1c(N)n(CCC2=CCCCC2)c2nc3ccccc3nc12	91.2% (active)
O=C(Nc1ccccc1C(=O)NCCCn1ccnc1)c1ccccc1	-0.68%
COc1cccc(-c2nnc3sc(-c4ccco4)nn23)c1	11.9%
COc1cccc(C(=O)Nc2ccc(-c3nnc(-c4ccco4)o3)cc2)c1	23.8%
O=C(c1ccc(=O)oc1)N1CCN(C(c2ccccc2)c2ccccc2)CC1	41.2%
O=C1NC2c3ccccc3C(=O)N2c2c1cnn2-c1ccccc1 (configuration not stated)	36.6%

SMILES	growth inhibition
CC(C)(C)NCc1cc2ccccc2[nH]c1=O	4.01%
CC(=O)N1CCN(c2nc(CC(C)C)c3c(c2C#N)CCC3)CC1	22.1%
CC(=O)Nc1ccc(OC(=O)CC2SC(=O)NC2=O)cc1 (configuration not stated)	1.99%
Cc1c(C)n(C(=O)CSc2nccn2C)c2ccccc12	-7.69%
COc1ccc(C(=O)CSC2=C(C#N)C3(CCCCC3)C(C#N)=C(N)N2)cc1	49.2%
Cc1c(NC(=O)c2ccc(=O)oc2)c(=O)n(-c2ccccc2)n1C	-1.44%
O=C(NCC(F)(F)F)Nc1nnc(C(F)(F)F)s1	17.9%
Fc1ccccc1-c1nc(N2CCCCC2)c2ccccc2n1	47.5%
Cc1[nH]nc2c1C(CCc1ccccc1)C(C#N)=C(N)O2 (configuration not stated)	0.1%
CCCCCCn1c(SCCN2CCOCC2)nc2c1c(=O)[nH]c(=O)n2C	7.31%
Nn1c(SCC(=O)Nc2ccc3c(c2)OCCO3)nnc1C(F)(F)F	14.6%
Cc1nccn1-c1cc(C(C)C)c(C#N)c2nc3ccccc3n12	2.71%
Cn1c(NCc2ccccc2)nc2c1c(=O)n(Cc1ccc(Br)cc1)c(=O)n2C	72.5% (active)
COc1ccc(Nc2cc(C)nc3ccccc23)cc1	31.3%
O=c1[nH]cnc2c1cnn2Cc1ccccc1	-3.92%
CC(=O)NC1(C(F)(F)F)C(=O)Nc2c1c(=O)n(C)c(=O)n2C (configuration not stated)	0.54%
Cc1cc2c(C)nc(Cc3ccccc3)nc2o1	1.92%
COc1ccc(Cn2c(N)c(C#N)c3nc4ccccc4nc32)cc1OC	11.7%
CCCCNc1nc2c(c(=O)n(C)c(=O)n2C)n1Cc1cccc(OC)c1	59.5% (active)
N#C/C(C(=O)N1CCOCC1)=C1/SC(Cc2ccccc2)C(=O)N1c1ccccc1 (configuration not stated)	0%
Cc1ccc2[nH]c3c(NCCN4CCOCC4)ncnc3c2c1	18%
CCOC(=O)CCCCC(=O)NC(CO)C(=O)NC (configuration not stated)	-2.55%
CCN(CC)c1nc(N2CCOCC2)c(C#N)c2c1CN(C)CC2	11.1%

SMILES	growth inhibition
O=C(Cc1ccc(Cl)cc1)Nc1cccc(-c2nnc(-c3ccco3)o2)c1	20.9%
CC(C)(C)n1cnc2cc(NS(=O)(=O)c3ccc(Br)cc3)ccc21	61.4% (active)
O=C(NCc1cccnc1)/C(=N\O)c1ccccc1	0.76%
O=C(NCc1ccco1)c1ccc(=O)[nH]n1	-4.07%
c1cc2c(cc1C1=Nn3c(nnc3C3CCCCC3)SC1)OCO2	50.2% (active)
O=C(NCCCNCc1ccccc1)/C(=N\O)c1ccccc1	1.98%
Cc1cc(C)cc(-n2c3nc4ccccc4nc3c3c(=O)n(Cc4ccco4)cnc32)c1	72.2% (active)
Cc1cc(C)c2c(N)c(C(=O)c3ccccc3)oc2n1	19.9%
O=C(C1=C(O)C(=O)N(CCN2CCOCC2)C1c1cccnc1)c1cc2ccccc2o1 (configuration not stated)	3.18%
CC(CN1c2ccccc2Sc2ccccc21)N(C)C (configuration not stated)	25.9%
COC(=O)c1ccc(N2C(=O)CC(N3CCN(C(=O)c4ccco4)CC3)C2=O)cc1 (configuration not stated)	-5.76%
CCOc1ccc(/C(O)=C2/C(=O)C(=O)N(c3nc(C)c(C)s3)C2c2ccco2)cc1 (configuration not stated)	18.5%
c1ccc(N2CCN(c3nc(-c4ccccn4)nc4ccccc34)CC2)cc1	64.6% (active)
Cc1ccc(Cn2ncc3c(N4CCN(Cc5ccc(Cl)cc5)CC4)ncnc32)cc1	53.7% (active)
CN=c1sc2ccccc2n1CC(O)COCc1ccco1 (configuration not stated)	-6.68%
CN(C)CCCN1c2ccccc2CCc2ccccc21	16.1%
CCOC(=O)CNC(=O)Nc1ccccc1C(=O)OC	-3.41%
COc1cc(C2C(C#N)=C(N)Oc3cc(C)n(CCN4CCOCC4)c(=O)c32)cc(OC)c1OC (configuration not stated)	3.04%
CCOC(=O)C1CCCN(c2nc3ccccc3nc2C(C#N)C(=O)OC(C)COC)C1 (configuration not stated)	24.2%
Cc1ccc2[nH]c3c(N4CCCCCC4)ncnc3c2c1	72.1% (active)
N#Cc1ccc(-c2ccc(OCC(O)Cn3nnc4ccccc43)cc2)cc1 (configuration not stated)	57.7% (active)
